Source: PubChem (Sanford-Burnham Center for Chemical Genomics)
Hits are enriched below; roughly 31% of the tested compounds scored in any of these assays.
CYP2C19 inhib = blocks human cytochrome P450 2C19. P33261. CYP2C19 Supersomes, luciferin-H EGE luminescence, 30 min. inhibition, % at 5 µM. hit rate 21% among 96,000;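 active = CYP2C19 inhibition above a set limit at 5 µM in the primary screen, cut at about 50% in these data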
CYP2C9 inhib = inhibitors of human CYP2C9. inhibition, % at 5 µM. CYP2C9 Supersomes, luciferin-H conversion, luminescence. AID 777. P11712. hit rate 20% among 96,000;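 active = blocking of liver enzyme CYP2C9 beyond about 50% at 5 µM, limit read from the data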
CYP2C19 activ = increases human CYP2C19 enzyme activity. P33261. recombinant CYP2C19, luciferin-H EGE luminescence; stronger effect = higher value; 0 = fully inhibited enzyme, 1 = untreated enzyme. activation factor at 5 µM. 96,000 tested, under 10 active;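 active = activation factor of at least 2 at 5 µM in the primary screen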
CYP2C9 act = activators of human CYP2C9. activation factor at 5 µM. recombinant CYP2C9, luciferin-H conversion, luminescence; stronger effect = higher value; factor 1 = untreated enzyme, 0 = blocked. hit rate 1.4% among 96,000. P11712. AID 1024;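 active = activation factor of 2 or more for CYP2C9 at a 5 µM dose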
PLAP act = human PLAP activation | P05187 | purified PLAP enzyme, luminescent substrate read-out; stronger effect = higher value | activation fold at 20 µM | hit rate 1.2% among 96,000 | AID 696; in the data active = activation fold above about 2
Of the large screens only hits and unclear results are named; the others gave an inactive call.

CCOC(=O)N1CCN(c2ncnc3c2oc2nc(C)c4c(c23)CC(C)(C)OC4)CC1	none
CC(C)Nc1nc(NC(C)(C)C)nc(Oc2ccc(=O)n(-c3ccccc3)n2)n1	none
NS(=O)(=O)c1cccnc1Nc1cccc(Cl)c1Cl	none
O=C(c1cccc(Cl)c1)N1CCN(C(=O)c2ccco2)CC1	none
COC(=O)CSC1=C(C#N)C(c2cccc(OC)c2)CC(=O)N1 (stereo not given)	CYP2C19 inhib 71, CYP2C9 inhib 75
O=C(Cn1ncn2c(cc3ccccc32)c1=O)NCCC1=CCCCC1	CYP2C19 inhib 99
COCCNC(=O)COC(=O)/C=C/c1c(C)nn(Cc2ccc(Cl)cc2Cl)c1Cl	CYP2C9 inhib 56.2
COc1cccc(-c2nc(CSCC(=O)N3CCc4ccccc43)c(C)o2)c1	none
N#Cc1cc([N+](=O)[O-])ccc1Oc1cccc(/C=N/NC(=O)c2cccc(Cl)c2)c1	none
O=C(NCc1cccnc1)c1sc2cc(Cl)ccc2c1Cl	CYP2C19 inhib 79
COCCNC(=O)c1onc(CSc2ccc(C(C)C)cc2)c1C(=O)O	CYP2C9 inhib 66.4
CCCC1CC(c2csc(N)n2)CCO1 (stereo not given)	CYP2C19 inhib 80.1, CYP2C9 inhib 75.7
CCCc1nnc(SCC(=O)O)n1/N=C/c1ccc2c(c1)OCO2	none
Cc1cccc(C(=O)N2CCN(c3ccc([N+](=O)[O-])c(NCc4ccco4)c3)CC2)c1	CYP2C19 inhib 78, CYP2C9 inhib 78
Cc1sc2ncn(CC(=O)OC(C)C)c(=O)c2c1C	CYP2C19 inhib 67
CCC1=Nc2cc(C(=O)NCCCOC(C)C)ccc2Sc2ccccc21	CYP2C19 inhib 72, CYP2C9 inhib 60
COc1ccccc1CC(=O)Nc1ccccc1C(=O)O	none
Clc1ccccc1OCc1nn2c(-c3ccncc3)nnc2s1	CYP2C19 inhib 100, CYP2C9 inhib 80
CCOC(=O)N=S(=O)(Oc1ccc([N+](=O)[O-])cc1)c1ccccc1 (stereo not given)	CYP2C19 inhib 77.8
CCOC(=O)c1ccc(NC(=O)CSc2nc(C)nc3c2c(=O)n(C)c(=O)n3C)cc1	none
CCOc1ccccc1/C=c1\sc2ncnn2c1=O	CYP2C9 act 2.2
COCCOc1cc(-n2ccnc2SC)c(Cl)cc1Cl	CYP2C19 inhib 68
Cc1nn(-c2ccccn2)c2nc(-c3cccs3)cc(C(=O)NCc3ccco3)c12	CYP2C19 inhib 61, CYP2C9 inhib 86
C(=N\Nc1ncnc2sc3c(c12)CCC3)/c1ccncc1	CYP2C19 inhib 83.2, CYP2C9 inhib 82.1
CCCn1c(SCC(=O)Nc2cccc(C)n2)nnc1-c1ccco1	none
O=C(CSc1nnc(C2COc3ccccc3O2)o1)NC1CCCCC1 (stereo not given)	CYP2C19 inhib 50, CYP2C9 inhib 58
CCOC(=O)N1CCN(CC(=O)N2c3ccccc3CC2C)CC1 (stereo not given)	none
Cc1cc(C)nc(NN2C(=O)/C(=C/c3ccc(O)cc3)SC2=S)n1	CYP2C9 act 3.2
Cc1ccc(-c2nc3sc4c(c3c(=O)n2N)CC(C)(C)OC4)cc1	none
Cc1nc2c(nnn2Cc2ccccc2)c(=O)n1-c1ccccc1	none
CCN(CC(O)Cn1c2ccccc2c2ccccc21)S(=O)(=O)c1ccc(F)cc1 (stereo not given)	CYP2C19 inhib 100, CYP2C9 inhib 97
CCOC(=O)COc1c(OC)cc(Cl)cc1C1Nc2ccccc2C(=O)N1c1ccccc1 (stereo not given)	CYP2C19 inhib 95, CYP2C9 inhib 98
COc1ccc(-c2noc(CSc3nc(N)c(-c4ccccc4)c(=O)[nH]3)n2)cc1	CYP2C19 inhib 76, CYP2C9 inhib 70
CCN(C#N)c1nc(N(C)C)nc(N(C)C)n1	none
Cc1cc(NC(=O)CSc2cn(CCNC(=O)c3ccc(Cl)cc3)c3ccccc23)no1	none
O=C(CSc1nc(-c2ccco2)cc(C(F)(F)F)n1)Nc1ccc2c(c1)CCC2	none
Cc1cc(C)c2nc3s/c(=C/c4ccc5c(c4)n(C)c(=O)n5C)c(=O)n3c2c1	none
O=C1c2[nH]nc(-c3ccccc3O)c2C(c2ccccc2F)N1Cc1ccco1 (stereo not given)	CYP2C19 inhib 85.1, CYP2C9 inhib 94.9
O=S(=O)(Nc1cnc2ccccc2c1)N1CCCCCC1	CYP2C19 inhib 57
CCCSc1oc(-c2ccco2)nc1S(=O)(=O)c1ccccc1	CYP2C19 inhib 89.8
